The text below walks through data of PubChem BioAssay (NCI).

Test in all cases: NCI-60 one-dose screen, 48 h (100 = growth as untreated, 0 = no growth, -100 = all killed)
What all share (settings): 10 µM unless noted

Assay [1] concerns T-47D breast.
The test system of assay [2] is BT-549 breast.
Assay [3] has as its system MDA-MB-435 melanoma.
For assay [4], the system named is SW-620 colon.
Assay [5] concerns MCF7 breast.
For assay [6], the system named is HCT-116 colon.
For assay [7], the system named is KM12 colon.
The test system of assay [8] is HCC-2998 colon.

Molecules are shown by their SMILES. About 83,000 compounds went through this panel and 20% of them were active in at least one assay; those are over-represented in the sample as a whole.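 Results are percent growth after 48 hours of single-concentration exposure. 100 means growth as in untreated cells, lower positive values show inhibition; negative values down to -100 show cell death.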 Unmarked numbers belong to inactive results. Calls of active or inactive are those of the source. The calls were made as follows: active = growth percent below 10; inactive = the rest.

As to `COc1cc(/C=C/C(=O)c2ccc(Nc3nc(Nc4ccccc4)nc(Nc4ccc(Cl)cc4)n3)cc2)cc(OC)c1OC`, the growth in assay [1] is 28.3%; in assay [2], 50.9%; in assay [3] it was 58.8%; in assay [4], 56.2%; in assay [5] it was 7.84% (active); in assay [6], 0.251% (active). The growth in assay [7] is 46.9%.

Regarding `CN(C)c1ccc2cc(-c3ccc(Cl)c(Cl)c3)c(N)nc2c1`, the growth in assay [1] is 18.6%; in assay [2] it was 48.3%; in assay [3], 22.4%; in assay [4], 30.1%; in assay [5], 24.3%; in assay [6] it was 13.3%. Further, the growth in assay [7] was 28.9%.

On to `Cn1ncc2c(Nc3ccc(Br)cc3)nc(Nc3ccc(Br)cc3)nc21`, for which the growth in assay [1] was 29.1%; in assay [2], 62.5%; in assay [3], 33.5%; in assay [4], 52.7%; in assay [5], 3.89% (active); in assay [6], 37%. For the same compound, the growth in assay [7] was 37.1%.

Consider `COc1cc2c(O)n(CCCn3ccnc3)c3c4cnc5cccc(c(=O)c3c2cc1OC)c54`, for which the growth in assay [1] was -6.91% (active); in assay [2] it was 27.6%; in assay [3], 51%; in assay [4] it was 20.4%; in assay [5], 10.8%; in assay [8], 70.4%. Also, in assay [7], the growth is 61%.

Take `N#Cc1c(NC(=O)c2cccc(C(F)(F)F)c2)sc2c1CCC(=O)C2`: the growth in assay [1] was -21.6% (active); in assay [2], -77.1% (active); in assay [3], -74.6% (active); in assay [4], -66.2% (active); in assay [5], 7.82% (active); in assay [6], -63.7% (active). In assay [7], the growth was -21.3% (active).

For the compound `N#Cc1c(N)nc2c(nnn2-c2cccc(C(F)(F)F)c2)c1N`, the growth was 48.1% in assay [1]; 101% in assay [2]; 108% in assay [3]; 95.4% in assay [4]; 60.1% in assay [5]; 97.4% in assay [6]. Also, the growth in assay [7] is 86.8%.

As to `CN1C[C@@H](c2ccc(Cl)cc2)[C@]2(NC(=S)N(c3ccccc3)C2=O)[C@@]12C(=O)NC1C=CC(Br)=C[C@H]12` (stereo not given in full), the growth in assay [1] was 49.5%; in assay [2], 56%; in assay [3], 77.4%; in assay [4], 85.2%; in assay [5], 51.3%; in assay [8], 94.9%. The growth in assay [7] is 78.5%.

As for `Cn1nnnc1-c1ccc(N)cc1`, the growth in assay [1] was 87.2%; in assay [2] it was 93.4%; in assay [3] it was 99.5%; in assay [4], 104%; in assay [5] it was 90.9%; in assay [6], 84.6%. The growth in assay [7] is 99.4%.

`CCN(CC)CCCNC(=O)c1ccc(N)cc1`: the growth is 102% in assay [1]; 102% in assay [2]; 108% in assay [3]; 97.8% in assay [4]; 95.1% in assay [5]; 94.8% in assay [6]. Further, in assay [7], the growth was 107%.

With `CC(c1ccc(-n2cccn2)cc1)c1cnc(N2CCc3ccc(C(N)=O)cc3C2)s1` (stereo not given), the growth in assay [1] is 2.07% (active); in assay [2], 12%; in assay [3] it was 40.4%; in assay [4] it was 97.3%; in assay [5], 37%; in assay [6], 40.6%. In addition, the growth in assay [7] was 68.2%.

Turning to `OCCCCc1nccc2c1[nH]c1ccccc12`, the growth in assay [1] was 110%; in assay [2] it was 57.5%; in assay [3], 85.7%; in assay [4], 108%; in assay [5], 89%; in assay [6] it was 101%. For the same compound, the growth in assay [7] is 110%.

Turning to `CCCNCC(=O)Nc1ccc(C(=O)OC(C)(C)CC)cc1`, the growth in assay [1] is 103%; in assay [2] it was 77.4%; in assay [3], 113%; in assay [4], 105%; in assay [5], 103%; in assay [6], 84.1%. The growth in assay [7] is 104%.

`CCCCCCNC(=O)c1cc(NCc2cc(O)ccc2O)ccc1O`: the growth in assay [1] is 21.3%; in assay [2] it was 22.4%; in assay [3] it was 71.5%; in assay [4], 76.8%; in assay [5], 54.9%; in assay [6] it was 75%. The growth in assay [7] was 69.1%.

Turning to `COC1(CC[C@@H](C)COC2OC(CO)C(O)C(O)C2O)O[C@H]2C[C@H]3[C@@H]4CC=C5C[C@@H](OC6OC(CO)C(OC7OC(C)C(O)C(O)C7O)C(O)C6OC6OC(C)C(O)C(O)C6O)CC[C@]5(C)[C@H]4CC[C@]3(C)[C@H]2[C@@H]1C` (stereo not given in full), the growth is -4.7% (active) in assay [1]; -84.2% (active) in assay [2]; -61.3% (active) in assay [3]; -96.4% (active) in assay [4]; -85.5% (active) in assay [5]; -86.1% (active) in assay [6]. In assay [7], the growth is -82.2% (active).

Take `CC(=O)c1ccc2c(c1)CCN2`: the growth in assay [1] is 105%; in assay [2], 106%; in assay [3] it was 111%; in assay [4], 113%; in assay [5] it was 98.3%; in assay [6], 100%. In assay [7], the growth is 110%.

For `C=C1C(=O)O[C@H]2[C@H]1CC/C(C(=O)NCCCCCCCCNC(=O)/C1=C/CC[C@@]3(C)O[C@H]3[C@H]3OC(=O)C(=C)[C@@H]3CC1)=C\CC[C@@]1(C)O[C@@H]21`, the growth in assay [1] is 28.4%; in assay [2], 51%; in assay [3], 86.8%; in assay [4] it was 14.2%; in assay [5] it was 37.9%; in assay [6], 29.7%. Besides, the growth in assay [7] is 93.1%.

Consider `COC(=O)[C@]12CC[C@@H](C)[C@H](C)[C@@H]1C1=CC[C@@H]3[C@@]4(C)C(C=O)=C[C@@](C)(CO)C4=CC[C@@]3(C)[C@]1(C)CC2`, for which the growth in assay [1] is 20.8%; in assay [2] it was 27.7%; in assay [3], 39.6%; in assay [4], 27.9%; in assay [5], 18.1%; in assay [6] it was 6.65% (active). The growth in assay [8] was 16.1%; in assay [7], 21.6%.
